Assay [1] has as its target T1, Ephrin type-B receptor 2 (Homo sapiens) (UniProt P29323).
T1 sequence (whole entry): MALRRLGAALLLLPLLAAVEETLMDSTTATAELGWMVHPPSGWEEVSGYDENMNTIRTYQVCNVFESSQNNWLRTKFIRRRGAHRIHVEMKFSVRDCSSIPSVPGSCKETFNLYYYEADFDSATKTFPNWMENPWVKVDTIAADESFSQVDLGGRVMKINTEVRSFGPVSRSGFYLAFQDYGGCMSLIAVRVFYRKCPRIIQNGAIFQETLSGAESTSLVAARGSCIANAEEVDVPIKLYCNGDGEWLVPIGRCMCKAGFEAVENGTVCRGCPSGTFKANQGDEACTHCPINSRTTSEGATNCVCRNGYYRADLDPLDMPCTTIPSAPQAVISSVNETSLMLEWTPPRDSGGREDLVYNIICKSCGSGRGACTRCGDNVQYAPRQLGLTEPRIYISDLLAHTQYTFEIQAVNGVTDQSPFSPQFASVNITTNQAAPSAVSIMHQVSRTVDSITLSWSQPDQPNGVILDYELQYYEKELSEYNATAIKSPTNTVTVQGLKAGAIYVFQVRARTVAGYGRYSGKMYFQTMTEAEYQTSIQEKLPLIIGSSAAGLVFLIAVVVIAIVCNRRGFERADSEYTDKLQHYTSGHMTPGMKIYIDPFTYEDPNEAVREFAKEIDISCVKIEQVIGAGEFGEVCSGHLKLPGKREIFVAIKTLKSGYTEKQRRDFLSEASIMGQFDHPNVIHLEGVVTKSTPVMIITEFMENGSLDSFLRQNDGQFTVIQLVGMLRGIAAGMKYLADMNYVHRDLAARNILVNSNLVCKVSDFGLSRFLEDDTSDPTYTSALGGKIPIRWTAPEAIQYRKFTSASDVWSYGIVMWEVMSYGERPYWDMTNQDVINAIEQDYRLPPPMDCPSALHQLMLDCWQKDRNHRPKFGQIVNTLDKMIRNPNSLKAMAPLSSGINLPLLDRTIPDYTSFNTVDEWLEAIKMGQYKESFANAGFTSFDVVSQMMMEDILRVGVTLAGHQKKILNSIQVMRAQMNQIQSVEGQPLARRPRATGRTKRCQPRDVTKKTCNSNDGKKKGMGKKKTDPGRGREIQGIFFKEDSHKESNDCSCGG
As to conditions: at 1 µM.

Assay [2] concerns the target T2, Ephrin type-B receptor 3 (Homo sapiens) (UniProt P54753).
T2 sequence (whole entry): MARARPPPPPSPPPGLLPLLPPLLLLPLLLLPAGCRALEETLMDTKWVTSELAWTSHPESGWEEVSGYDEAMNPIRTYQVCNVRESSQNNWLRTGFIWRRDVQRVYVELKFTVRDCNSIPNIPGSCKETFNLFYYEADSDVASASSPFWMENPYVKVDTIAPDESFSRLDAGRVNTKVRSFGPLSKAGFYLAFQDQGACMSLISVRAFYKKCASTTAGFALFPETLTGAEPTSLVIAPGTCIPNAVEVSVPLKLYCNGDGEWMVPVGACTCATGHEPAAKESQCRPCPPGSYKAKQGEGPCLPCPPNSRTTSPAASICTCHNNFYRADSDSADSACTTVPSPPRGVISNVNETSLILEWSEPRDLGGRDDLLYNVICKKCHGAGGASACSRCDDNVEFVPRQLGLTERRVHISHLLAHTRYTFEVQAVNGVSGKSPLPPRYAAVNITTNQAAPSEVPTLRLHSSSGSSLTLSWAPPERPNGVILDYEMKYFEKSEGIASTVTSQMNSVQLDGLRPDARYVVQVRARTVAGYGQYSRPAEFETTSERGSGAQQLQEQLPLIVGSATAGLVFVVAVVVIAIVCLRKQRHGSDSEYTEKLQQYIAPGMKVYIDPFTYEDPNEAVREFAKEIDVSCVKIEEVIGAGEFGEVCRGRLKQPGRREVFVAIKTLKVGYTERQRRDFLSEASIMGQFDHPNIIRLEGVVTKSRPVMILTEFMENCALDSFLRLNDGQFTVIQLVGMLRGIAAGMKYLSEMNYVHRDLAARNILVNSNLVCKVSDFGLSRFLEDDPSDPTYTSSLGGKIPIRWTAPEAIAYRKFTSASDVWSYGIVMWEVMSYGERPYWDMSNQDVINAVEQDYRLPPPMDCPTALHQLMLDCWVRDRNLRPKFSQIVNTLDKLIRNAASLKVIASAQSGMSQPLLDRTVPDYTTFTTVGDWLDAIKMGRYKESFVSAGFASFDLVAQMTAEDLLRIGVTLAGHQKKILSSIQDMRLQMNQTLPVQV
Particulars: at 0.1 µM.

Assay [3] deals with T2, Ephrin type-B receptor 3 (Homo sapiens). Particulars: at 1 µM.
In assay [4] the target is T3, Ephrin type-B receptor 4 (Homo sapiens) (UniProt P54760).
T3 sequence (whole entry): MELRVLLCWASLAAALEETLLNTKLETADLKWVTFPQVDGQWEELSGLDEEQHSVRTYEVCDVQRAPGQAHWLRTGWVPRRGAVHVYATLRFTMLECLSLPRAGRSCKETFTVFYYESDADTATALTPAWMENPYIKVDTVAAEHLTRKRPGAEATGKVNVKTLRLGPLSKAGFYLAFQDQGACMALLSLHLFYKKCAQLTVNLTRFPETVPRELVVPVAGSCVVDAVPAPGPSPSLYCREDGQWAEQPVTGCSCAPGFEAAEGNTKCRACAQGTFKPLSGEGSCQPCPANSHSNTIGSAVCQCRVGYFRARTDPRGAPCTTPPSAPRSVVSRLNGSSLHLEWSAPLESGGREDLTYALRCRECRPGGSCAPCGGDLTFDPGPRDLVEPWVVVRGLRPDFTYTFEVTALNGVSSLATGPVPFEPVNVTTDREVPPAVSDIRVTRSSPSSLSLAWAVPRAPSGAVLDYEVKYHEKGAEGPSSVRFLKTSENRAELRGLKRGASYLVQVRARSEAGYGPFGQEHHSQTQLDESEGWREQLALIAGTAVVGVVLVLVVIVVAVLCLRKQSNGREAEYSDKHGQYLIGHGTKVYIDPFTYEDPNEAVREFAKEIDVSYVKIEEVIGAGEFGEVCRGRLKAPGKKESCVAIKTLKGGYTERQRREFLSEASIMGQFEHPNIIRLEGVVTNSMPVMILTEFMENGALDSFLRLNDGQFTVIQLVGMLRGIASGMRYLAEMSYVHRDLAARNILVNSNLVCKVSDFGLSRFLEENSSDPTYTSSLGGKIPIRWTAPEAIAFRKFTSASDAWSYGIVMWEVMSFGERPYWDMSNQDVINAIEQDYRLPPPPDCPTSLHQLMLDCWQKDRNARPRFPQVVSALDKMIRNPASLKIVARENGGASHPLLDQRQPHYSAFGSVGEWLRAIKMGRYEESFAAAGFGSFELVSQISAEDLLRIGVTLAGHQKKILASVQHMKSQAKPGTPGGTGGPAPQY
Particulars: at 0.1 µM.

Assay [5] deals with T3, Ephrin type-B receptor 4 (Homo sapiens). As to conditions: at 1 µM.
The target in assay [6] is Receptor tyrosine-protein kinase erbB-2 (Homo sapiens) (UniProt P04626). As to conditions: at 0.1 µM.
For assay [7] the target is unchanged. As to conditions: at 1 µM.
The target in assay [8] is Receptor tyrosine-protein kinase erbB-4 (Homo sapiens) (UniProt Q15303). As to conditions: at 0.1 µM.
For assay [9] the target is unchanged. As to conditions: at 1 µM.
Assay [10] has as its target Tyrosine-protein kinase Fer (Homo sapiens) (UniProt P16591). As to conditions: at 0.1 µM.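 Further: reported figures are averaged percent inhibition of FER.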

This is an account of results in ChEMBL document CHEMBL1961873, “Compounds: GSK PKIS; Assays: Nanosyn kinase panel” (2012).

Receptor tyrosine-protein kinase erbB-2 (Homo sapiens), sequence (P04626 whole entry): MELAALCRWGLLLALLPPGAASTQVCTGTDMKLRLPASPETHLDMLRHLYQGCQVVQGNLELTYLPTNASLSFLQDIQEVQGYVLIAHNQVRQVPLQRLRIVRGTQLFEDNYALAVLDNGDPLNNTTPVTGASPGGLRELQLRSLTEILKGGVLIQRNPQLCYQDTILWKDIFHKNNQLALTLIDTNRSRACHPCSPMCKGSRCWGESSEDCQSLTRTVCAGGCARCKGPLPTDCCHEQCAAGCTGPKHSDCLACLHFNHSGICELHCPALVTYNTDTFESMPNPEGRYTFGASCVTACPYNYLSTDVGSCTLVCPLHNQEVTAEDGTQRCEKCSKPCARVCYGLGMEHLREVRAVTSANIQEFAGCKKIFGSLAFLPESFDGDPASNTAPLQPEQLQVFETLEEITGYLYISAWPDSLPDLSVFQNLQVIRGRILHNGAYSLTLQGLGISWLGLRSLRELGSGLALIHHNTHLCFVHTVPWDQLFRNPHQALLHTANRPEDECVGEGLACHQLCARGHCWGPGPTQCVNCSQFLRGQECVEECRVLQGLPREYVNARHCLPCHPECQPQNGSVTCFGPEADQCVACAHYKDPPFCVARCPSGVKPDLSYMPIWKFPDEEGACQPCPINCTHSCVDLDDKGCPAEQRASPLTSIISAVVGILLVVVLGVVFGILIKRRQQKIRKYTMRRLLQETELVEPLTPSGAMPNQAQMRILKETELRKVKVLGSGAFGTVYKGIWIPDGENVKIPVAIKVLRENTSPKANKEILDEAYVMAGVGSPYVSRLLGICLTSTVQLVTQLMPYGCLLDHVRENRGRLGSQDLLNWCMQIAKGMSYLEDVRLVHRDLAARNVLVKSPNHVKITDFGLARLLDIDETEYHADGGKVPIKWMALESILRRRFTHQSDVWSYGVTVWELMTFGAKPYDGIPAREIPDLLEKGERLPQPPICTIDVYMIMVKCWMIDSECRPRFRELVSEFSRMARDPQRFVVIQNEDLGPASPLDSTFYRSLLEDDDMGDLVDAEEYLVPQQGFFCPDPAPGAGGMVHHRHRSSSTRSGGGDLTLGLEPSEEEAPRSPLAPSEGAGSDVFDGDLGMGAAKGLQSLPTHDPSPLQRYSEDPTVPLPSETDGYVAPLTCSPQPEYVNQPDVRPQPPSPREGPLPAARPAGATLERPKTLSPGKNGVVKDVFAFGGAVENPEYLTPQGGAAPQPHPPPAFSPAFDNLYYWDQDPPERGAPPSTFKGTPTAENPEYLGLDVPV
Receptor tyrosine-protein kinase erbB-4 (Homo sapiens), sequence (Q15303 whole entry): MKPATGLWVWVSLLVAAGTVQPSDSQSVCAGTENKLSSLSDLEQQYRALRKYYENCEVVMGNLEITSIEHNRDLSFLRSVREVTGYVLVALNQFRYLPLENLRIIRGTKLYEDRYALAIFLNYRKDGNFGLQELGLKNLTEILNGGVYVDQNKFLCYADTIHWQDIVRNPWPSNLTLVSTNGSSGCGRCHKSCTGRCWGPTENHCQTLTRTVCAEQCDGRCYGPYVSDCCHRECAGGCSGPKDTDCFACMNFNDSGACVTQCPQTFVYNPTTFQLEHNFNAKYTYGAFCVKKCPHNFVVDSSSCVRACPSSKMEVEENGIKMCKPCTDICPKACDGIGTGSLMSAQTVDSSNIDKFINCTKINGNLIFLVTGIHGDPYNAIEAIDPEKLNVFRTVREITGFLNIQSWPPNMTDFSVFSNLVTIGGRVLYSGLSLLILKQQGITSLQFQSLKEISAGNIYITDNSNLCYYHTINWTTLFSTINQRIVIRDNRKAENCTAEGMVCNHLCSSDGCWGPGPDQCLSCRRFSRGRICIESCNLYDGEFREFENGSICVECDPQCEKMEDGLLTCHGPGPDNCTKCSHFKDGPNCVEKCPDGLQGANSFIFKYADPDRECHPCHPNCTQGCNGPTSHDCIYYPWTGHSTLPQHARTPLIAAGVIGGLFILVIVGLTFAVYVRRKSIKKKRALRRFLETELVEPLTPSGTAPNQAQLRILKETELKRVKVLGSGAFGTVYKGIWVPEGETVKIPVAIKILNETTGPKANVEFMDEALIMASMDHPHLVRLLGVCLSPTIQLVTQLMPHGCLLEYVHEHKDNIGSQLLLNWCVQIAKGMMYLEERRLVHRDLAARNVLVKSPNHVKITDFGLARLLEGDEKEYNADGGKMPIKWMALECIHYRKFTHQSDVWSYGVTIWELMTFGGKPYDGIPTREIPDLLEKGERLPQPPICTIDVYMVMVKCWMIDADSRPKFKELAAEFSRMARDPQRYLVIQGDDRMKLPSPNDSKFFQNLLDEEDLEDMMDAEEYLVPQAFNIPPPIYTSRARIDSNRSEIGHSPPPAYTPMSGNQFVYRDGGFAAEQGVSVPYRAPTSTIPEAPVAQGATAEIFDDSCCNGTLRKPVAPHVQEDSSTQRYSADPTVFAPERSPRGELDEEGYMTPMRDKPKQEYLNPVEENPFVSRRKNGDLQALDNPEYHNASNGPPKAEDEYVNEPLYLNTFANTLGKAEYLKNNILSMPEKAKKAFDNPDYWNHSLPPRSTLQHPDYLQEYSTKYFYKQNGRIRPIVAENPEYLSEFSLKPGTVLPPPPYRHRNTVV
Tyrosine-protein kinase Fer (Homo sapiens), sequence (P16591 whole entry, looked up): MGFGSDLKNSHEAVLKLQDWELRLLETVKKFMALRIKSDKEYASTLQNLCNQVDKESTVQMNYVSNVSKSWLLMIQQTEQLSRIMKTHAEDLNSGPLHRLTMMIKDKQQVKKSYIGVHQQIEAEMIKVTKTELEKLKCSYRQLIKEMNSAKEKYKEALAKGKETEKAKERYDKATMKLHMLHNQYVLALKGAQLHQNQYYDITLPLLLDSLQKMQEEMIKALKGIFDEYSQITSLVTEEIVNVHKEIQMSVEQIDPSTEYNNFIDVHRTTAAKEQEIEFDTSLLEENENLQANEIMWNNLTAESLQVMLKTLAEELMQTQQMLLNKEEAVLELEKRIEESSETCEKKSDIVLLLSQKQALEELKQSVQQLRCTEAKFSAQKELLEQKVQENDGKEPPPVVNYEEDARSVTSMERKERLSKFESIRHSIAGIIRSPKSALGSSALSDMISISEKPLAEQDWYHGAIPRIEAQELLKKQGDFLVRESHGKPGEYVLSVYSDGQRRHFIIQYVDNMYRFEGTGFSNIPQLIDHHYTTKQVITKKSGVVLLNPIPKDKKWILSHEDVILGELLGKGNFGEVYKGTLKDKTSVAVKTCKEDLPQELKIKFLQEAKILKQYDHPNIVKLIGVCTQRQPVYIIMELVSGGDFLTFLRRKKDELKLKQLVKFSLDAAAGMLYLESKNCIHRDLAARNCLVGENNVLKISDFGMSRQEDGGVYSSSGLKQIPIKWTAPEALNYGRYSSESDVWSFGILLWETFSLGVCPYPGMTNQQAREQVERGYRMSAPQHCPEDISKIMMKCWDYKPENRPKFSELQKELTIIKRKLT

For orientation: inhibition means the drop in the measured response relative to a control, in per cent. Take `C[C@@H](Oc1cc(-n2cnc3ccc(OCC4CCN(C)CC4)cc32)sc1C(N)=O)c1ccccc1C(F)(F)F`: the inhibition in assay [1] was -1.46%; in assay [2], -3.13%; in assay [3], -1.08%; in [4], -1.38%; in [5], 0.52%; in [6] it was -0.64%. Further, the inhibition in assay [7] was 0.08%; in [8], -5.11%; in assay [9], -0.34%; in assay [10] it was -2.09%.

For `NC(=O)c1sc(-n2cnc3ccccc32)cc1OCc1ccccc1Br`, the inhibition in assay [1] was found to be 10.9%; in assay [2], 4.52%; in assay [3] it was 6.83%; in assay [4], 1.58%; in assay [5], 3.37%; in [6], 0.61%. The inhibition in [7] was 3.64%; in assay [8], 3.34%; in [9] it was 9.23%; in [10] it was -0.27%.

Take `Nc1nccc(-c2c(-c3ccc(F)cc3)nn3cc(C(F)(F)F)ccc23)n1`: the inhibition is 5.83% in assay [1]; -0.56% in [2]; 3.25% in assay [3]; 0.18% in [4]; 1.91% in assay [5]; 2.01% in [6]. Besides, the inhibition was 3.5% in assay [7], 2.34% in assay [8], 11.4% in assay [9] and 5.04% in assay [10].

For `O=S(=O)(CCOCc1ccc(-c2ccc3ncnc(Nc4ccc(OCc5cccc(F)c5)c(Cl)c4)c3c2)o1)c1ccccc1`, the inhibition in assay [1] is 6.76%; in [2], -0.47%; in assay [3] it was 3.29%; in [4] it was 1.15%; in assay [5], 1.36%; in assay [6] it was 11.6%. The inhibition in [7] was 69.8%; in assay [8], 27.5%; in assay [9], 82.6%; in assay [10], -3.62%.

For `Cc1ccc2c(c1)/C(=N/Nc1ccc(S(N)(=O)=O)cc1)C(=O)N2`, the inhibition in assay [1] was -1.87%; in assay [2], 2.46%; in assay [3] it was -0.26%; in [4], 0.65%; in assay [5], 0.71%; in assay [6], 0.1%. The inhibition was -4.77% in [7], 6.45% in [8], 7.37% in assay [9] and 1.02% in [10].

As for `COc1cc(/C=N/Nc2ncnc3c2cnn3C(C)C)ccc1O`, the inhibition amounted to 30.4% in assay [1]; 2.7% in assay [2]; 4.2% in [3]; 3.42% in assay [4]; 21.4% in assay [5]; 1.13% in assay [6]. For the same molecule, the inhibition in assay [7] came out at 3.23%; in assay [8] it was 3.96%; in [9] it was 6.31%; in assay [10], 2.02%.

As for `CCOc1nccc2c1nc(-c1nonc1N)n2CC`, the inhibition amounted to 13.1% in assay [1]; 1.72% in assay [2]; 2.82% in assay [3]; 2.78% in [4]; 0.5% in [5]; 3.01% in assay [6]. The inhibition was 9.5% in assay [7], 6.98% in assay [8], 18% in [9] and 5.59% in assay [10].

For `Cc1ccc(O)cc1Nc1ccnc2ccc(S(C)(=O)=O)cc12`, the inhibition is 86.3% in assay [1]; 96.9% in assay [2]; 97.3% in [3]; 91.6% in assay [4]; 95.6% in assay [5]; 4.44% in assay [6]. The inhibition in assay [7] was 5.88%; in assay [8], 20.2%; in assay [9], 52.2%; in [10] it was 4.91%.

`O=C1Nc2ccc(-c3cccnc3)cc2C1=Cc1cc(Br)c(O)c(Br)c1`: the inhibition in assay [1] was 11%; in assay [2], 4.6%; in assay [3] it was 2.28%; in assay [4], 2.97%; in assay [5], 3.11%; in [6] it was -0.94%. In addition, the inhibition in [7] stood at 4.88%; in assay [8], 9.94%; in [9], 14.9%; in [10] it was 8.12%.
